Screens as filed in PubChem.
Sm TGR inh = inhibitors of Schistosoma mansoni thioredoxin glutathione reductase; Q962Y6; purified TGR, DTNB reduction, TNB absorbance 405 nm; Potency, µM (doses to about 114 µM), for the others: at the top dose activity change, negative = inhibition, actives largely listed as inhibitors; actives 3% (n = 360,000); AID 485364; also: nearly all actives have a fitted effect of over 60% in size
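Kinetic colorimetric format: TGR-catalysed, NADPH-driven DTNB reduction monitored via TNB absorbance. Enzyme dispensed at 20 nM; compound exposure 15 min at room temperature before reaction start.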
Lassa entry inh = Lassa virus entry inhibition; AID 540256; actives 1.2% (n = 300,000); Potency, µM (series often up to 37.9 µM), without a hit: top-dose activity change, negative = inhibition, actives largely listed as inhibitors; Lassa virus pseudotype entry inhibition, cell reporter; calls by dose curve; tested in HEK293 cells; also: nearly all actives have a fitted effect of over 50% in size
MARV entry inh = Marburg virus entry inhibition; actives 1.8% (n = 300,000); Marburg virus pseudotyped entry inhibition, cell reporter; Potency, µM (titrated, usually from 37.8 µM), without a hit: top-dose activity change, negative = inhibition, actives largely listed as inhibitors; calls by dose curve; tested in HEK293 cells
HCV inhibitor = HCV inhibition. Huh7.5.1 HCVcc-Cre infection, luciferase reporter, 44 h. Potency, µM (top dose mostly 41.8 µM), for inactives: top-dose activity change, negative = inhibition, hits mostly inhibitors. actives 3.4% (n = 340,000)
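Seed cells (1,000/well) for 4 h; treat with compound and infect with HCVcc-Cre, moi about 0.5. Incubate 44 h, then detect luciferase activity.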
FMDV antiviral = blocks foot and mouth disease virus | actives 1.2% (n = 410,000) | Potency, µM (doses to about 57.9 µM), inactives show at the highest dose activity change, negative = inhibition, actives largely listed as inhibitors | AID 1159524 | FMDV antiviral cell-based qHTS; calls by dose curve; tested in HEK293T cells; also: read-out not given here; nearly all actives have a fitted effect of over 45% in size
RE007 growth inh = less growth of the S. pombe RE007 Vpr strain | S. pombe RE007 Vpr strain, BacTiter-Glo ATP luminescence, 24 h | Potency, µM (doses to about 92.2 µM), for the others: at the highest dose activity change, negative = less growth, usual class: inhibitors | actives 0.21% (n = 360,000) | AID 651644; active = well fitted falling curve with a large enough effect; inconclusive = small, poorly fitted or top-dose-only effect; inactive = no such curve, though single readings can be large or run the other way; also: nearly all actives have a fitted effect of over 50% in size
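Fission yeast RE007 carrying one integrated HIV-1 vpr copy, seeded at OD 0.01 in PMG+AL medium with 23 nL pinned compound. Grown 24 h at 30 degrees; viability read by BacTiter-Glo luminescence after 5 min.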
Starred values were filed as active, the others as inactive; ? = inconclusive; / = no result shown; [ ] = remark or other dose. Only some compounds are listed: those with a hit (about 7.2% of all), similar ones and a draw of the others. Unless noted, calls follow the shape of the dose curve; as a rule, active = well fitted curve in the direction sought with a large enough effect; inconclusive = small, poorly fitted or top-dose-only effect, or another doubt; inactive = no such curve, though single readings can be large; an effect the other way counts as inactive or inconclusive. % is scaled to controls: 0 for no effect and ±100 for the full control effect; potency is read from the fitted curve at half-maximal effect.

SMILES	Sm TGR inh	Lassa entry inh	MARV entry inh	HCV inhibitor	FMDV antiviral	RE007 growth inh
CCOc1ccc(CNS(=O)(=O)c2c(C(=O)N3CCCCCC3)c(C)n(C)c2C)cc1OC	-3.1%	-3.2%[46.1 µM]	/	/	-5.2%	/
COC(=O)[C@@H]1CCCN1Cc1ccc2c(c1)CN(Cc1ccccc1F)CCO2	/	/	/	/	-2.5%	/
Cc1[nH]c2ccccc2c1C(c1ccncc1)N1CCN(c2ccccn2)CC1 (stereo unspecified)	1µM*	-0.6%	20.3%[46.1 µM]	13.2%	-21.6%	-0.9%
CC(=O)c1ccc(NC(=O)c2noc3c2CCC3)cc1	39.8µM*	/	/	9.5%	?	-17.5%
Cc1ccc(Cl)cc1NC(=O)CC(O)(C(F)(F)F)C(F)(F)F	-20.2%	?	?	22.4µM*	/	-10.3%
CCOc1ccc(NC(=O)CSc2ncc(S(=O)(=O)c3ccc(F)c(C)c3)c(=O)[nH]2)cc1	-4.7%	/	-4.9%[46.1 µM]	/	-3.1%	/
O=S(=O)(Cc1noc(-c2ccc(Cl)cc2)n1)Cc1ccco1	50.1µM*	-1.1%[46.1 µM]	?	12.7%	25.6%	-8.2%
CCOC(=O)[C@]12Cc3cc(Cl)ccc3[C@H]1N(Cc1ccccc1)C(=O)c1cc(OC)ccc12	/	/	/	/	8.91µM*	-29.6%
O=C(c1cc(C(F)(F)F)cc(C(F)(F)F)c1)N1CCC2(CC1)CN(c1ncccn1)C2	/	/	/	/	-7.3%	/
COc1ccc(CNC(=O)CCCCCn2c(=O)[nH]c3ccccc3c2=O)cc1	7.4%	-8.8%[46.1 µM]	/	/	0.0%	/
CCOC(=O)C1CCCN(S(=O)(=O)c2csc(C(N)=O)c2)C1 (stereo unspecified)	0.6%	-4.9%[46.1 µM]	/	/	?	/
Clc1ccccc1CN1CCN(/N=C/C=C/c2ccco2)CC1	15.8µM*	/	/	-8.3%	54.6%	-3.0%
Cc1ccc(N2C(=O)CC(Sc3ccccc3C(=O)O)C2=O)cc1C (stereo unspecified)	3.98µM*	?	-21.3%[46.1 µM]	19.1%	-2.4%	14.1µM*
CCOc1ccc(S(=O)(=O)N(C)CCO)cc1-c1nc2c(C(C)(C)C)nn(C)c2c(=O)[nH]1	5.2%	2.82µM*	-31.5%	?	-0.3%	?
COc1ccccc1CNC(=O)C1CCCN(S(=O)(=O)c2ccc3c(c2)oc(=O)n3C)C1 (stereo unspecified)	2.1%	3.1%[46.1 µM]	-6.2%[46.1 µM]	/	0.0%	/
CCn1c(-c2ccccc2F)nc2cc(NC(C)=O)cc(C(=O)NCc3ncc(C)[nH]3)c21	/	/	/	/	4.2%	/
O=C(COC(=O)c1cc(S(=O)(=O)N2CCCCC2)ccc1N1CCOCC1)c1ccc(Cl)cc1	7.0%	?	?	?	12.4%	-20.7%
CC(Nc1nc(-c2ccccc2)nc2ccccc12)c1ccccc1 (stereo unspecified)	11.4%	/	/	-29.6%	-21.6%	-8.4%
CCNc1c(NC(=O)c2cc(OCC)c(OCC)c(OCC)c2)c(=O)oc2ccccc12	4.2%	-10.4%[46.1 µM]	2.5%[46.1 µM]	/	-15.4%	/
O=C(CN1CCSC1=NCc1ccccc1)c1ccc(Cl)cc1	-1.9%	14.7%	-23.8%	12.6µM*	-11.3%	14.1%
Cc1ccc2cc(C#N)c(N3CCCN(C(=O)C4CCCO4)CC3)nc2c1 (stereo unspecified)	-22.2%	-29.2%	1.6%	1.4%	-4.1%	0.9%[3.69 µM]
O=C(NCc1ccc(F)cc1)c1ccc(N2CCc3ccccc32)c([N+](=O)[O-])c1	3.6%	18.4µM*	?	?	?	-13.9%
CC(=O)OC1C[C@@]2(C)C(c3ccoc3)C[C@H]3O[C@@]32[C@@]2(C)C(=O)C(O)=C3C(C)(C)C(=O)C=C[C@]3(C)C12 (stereo partly specified)	/	/	/	/	7.94µM*	/
COCCn1c(=O)c(-c2ccc(Cl)cc2)nc2cnc(N3CCOCC3)nc21	/	/	/	/	-14.3%	/
